# Screening results: PubChem, National Center for Advancing Translational Sciences (NCATS)
# Only a selection was taken, and hits are over-represented in it overall.
# AMA1-RON2 inh – qHTS for Inhibitors of AMA1-RON; Towards Development of Antimalarial Drug Lead: Primary Screen | Plasmodium falciparum AMA1 (3D7) - RON2 peptide interaction | AlphaScreen AMA1-biotinylated RON2 peptide binding | Potency, µM (titrated, usually from 58.2 µM), for the others: at the highest dose activity change, negative = inhibition, hits mostly inhibitors | 360,000 compounds, 0.2% hits | AID 720542, 2013; active = well fitted inhibition curve with a large enough effect; inconclusive = small, poorly fitted or top-dose-only effect; inactive = no such curve, though single readings can be large or run the other way;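 also: potency is read from the fitted curve at half-maximal effect; 0% = vehicle wells and -100% = peptide control; nearly all actives have a fitted effect of over 45% in size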
#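 AMA1 (3D7) with his tag at 25 nM final met compounds first, then biotinylated RON2 peptide at 25 nM; detection used donor plus acceptor beads, 10 µg/mL apiece, read by AlphaScreen after 30 min at room temperature.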
# Shiga inhibitor – A qHTS for Small Molecule Inhibitors of Shiga Toxin | Vero cells, Shiga toxin protein synthesis inhibition reporter | inhibition, % at 38.7 µM | 290,000 compounds, 9.2% hits; in the data active = inhibition mostly above about 28%, no sharp cut-off; inactive = mostly below about 43%; also: 0% is about no effect
# MARV entry inh – qHTS for inhibitors of binding or entry into cells for Marburg Virus. Marburg virus pseudotyped entry inhibition, cell reporter. Potency, µM (doses to about 37.8 µM), for inactives: top-dose activity change, negative = inhibition, most hits filed as inhibitors. 300,000 compounds, 1.8% hits. AID 540276, 2011; calls by dose curve; tested in HEK293 cells; also: potency is read from the fitted curve at half-maximal effect; % is scaled to controls: 0 for no effect and ±100 for the full control effect
# LASV entry inh – qHTS for Inhibitors of binding or entry into cells for Lassa Virus; Lassa virus pseudotype entry inhibition, cell reporter; Potency, µM (doses to about 37.9 µM), for the others: at the top dose activity change, negative = inhibition, actives largely listed as inhibitors; 300,000 compounds, 1.2% hits; AID 540256, 2011; calls by dose curve; tested in HEK293 cells; also: potency is read from the fitted curve at half-maximal effect; % is scaled to controls: 0 for no effect and ±100 for the full control effect; nearly all actives have a fitted effect of over 50% in size
# CHX counter – Cycloheximide Counterscreen for Small Molecule Inhibitors of Shiga Toxin | max response, % | AID 2314, 2010 | cell reporter, cycloheximide protein synthesis inhibition counterscreen | 300,000 compounds, 12% hits; in the data active = max response mostly above about 13%, no sharp cut-off; inactive = mostly below about 14%; also: read at 38.3 µM for the half of the compounds with a filed dose; 0% is about no effect
# The depositor's hits bear a star; i = inactive; u = inconclusive; x = no result given; ! = not active in a repeat; [ ] = remark or other dose.
SMILES,AMA1-RON2 inh,Shiga inhibitor,MARV entry inh,LASV entry inh,CHX counter
CC(=O)Nc1cc(-c2ccoc2)cn2c(-c3ccccc3)cnc12,3%,x,x,x,x
O=C(COc1cc(Cl)ccc1Cl)N1CCNC1=O,0%,x,5%[46.1 µM],10%,x
CC1=C(C(=O)N(C(C)C)C(C)C)CC(CC(=O)NCc2ccco2)C(=O)N1Cc1ccc(C(C)(C)C)cc1 (stereo not given),-5%,x,x,x,x
N#CC1=C2SCC(O)(c3ccccc3)N2C(=O)CC1c1cccs1 (stereo not given),-2%,-14,0.033µM*!,u,6
CCOCCOC(=O)c1ccc(NC(=O)/C=C/c2ccc(OC)c(OC)c2)cc1,x,x,x,-2%[46.1 µM],x
Cc1ccccc1CNC(=O)c1cccc(NC(=O)N2CCSc3ncccc32)c1,x,x,x,-4%[46.1 µM],x
Cc1ccc2cc(/C=C/C(=O)c3ccco3)c(Cl)nc2c1,-14%,117*,4%[46.1 µM],-5%,83*
CCN1CCN(C(=S)NCCc2ccccc2)CC1,-26%,43*,25%,u,24*
CCOC(=O)c1c(CSc2ccccc2)n(C)c2cc(Br)c(O)c(CN(C)C)c12,u,-4,u,u,-4
Cc1ccccc1NC(=O)N1c2ccccc2CC1C (stereo not given),7%,56,5%,-5%,9
CCN(CC)S(=O)(=O)c1cc(NC(=O)c2ccc3c(c2)NC(=O)C(C)S3)ccc1C (stereo not given),-4%,x,x,x,x
CCC(=O)Nc1nc2ccccc2n1CCN1CCOCC1,45%,-4,-2%,u,-2
CCCCn1c(N)c(N(CCOC)C(=O)COC(=O)COc2ccccc2C#N)c(=O)[nH]c1=O,2%,x,8%,0%,x
O=C(NC1CC(=O)N(c2ccc(Cl)cc2)C1)c1cccs1 (stereo not given),x,x,x,-19%[46.1 µM],x
CC(=O)c1sc(NC(=O)COc2ccccc2)nc1C,9%,57*,9%[46.1 µM],-16%,15*
Cc1cc(N2CCN(c3ccccc3F)CC2)nc2cc(O)ccc12,5%,95*,u,16%,25*
O=Cc1ccc(OC(=O)/C=C/c2ccccc2)cc1,5%,25*,x,x,34*
CCOC(=O)c1sc(NC(=O)C2CCCCC2)nc1C,-9%,x,x,x,x
C=CCNC(=S)Nc1ccc(N(C)C)cc1,28%,24,u,25%[46.1 µM],29*
O=C(Nc1ccn(-c2ccccc2)n1)c1ccc(Cl)cc1,-3%,106*,u,-4%,45*
Nc1sccc1C(=O)c1ccc(Cl)cc1,-30%,24,0%,12%,24*
Cc1cc(C)cc(NC(=O)CSc2nnc(-c3ccccc3)n2N)c1,3%,-10,5%,10%,14*
Cc1ccc(CNC(=S)NC2CCCCC2)cc1,16%,-3,x,x,-1
COc1cccc2cc(C(=O)NCc3ccco3)c(=O)oc12,12%[2.32 µM],74*,u,8%,34*
N#Cc1c(NC(=O)CSc2ncn[nH]2)sc2c1CCCCC2,29%,-35,0.46µM*,-82%[14.3 µM],-8
SMILES,AMA1-RON2 inh,Shiga inhibitor,MARV entry inh,LASV entry inh,CHX counter
Cn1c(=O)c2c(-c3ccccc3)n3c(c2n(C)c1=O)C(c1ccc([N+](=O)[O-])cc1)Nc1ccccc1-3 (stereo not given),x,x,u,-24%[46.1 µM],x
CCOC(=O)C(C(=O)Nc1nc2ccccc2s1)C1CCCCC1 (stereo not given),-4%,-11,u,-5%,-3
CN(C)CCCN(C(=O)c1ccc2c(c1)OCCO2)c1nc2cc3c(cc2s1)OCO3,-13%,19,u,29%,2
COC(=O)c1cccc(Nc2ncnc3sccc23)c1,14%,33,7%[46.1 µM],2%[46.1 µM],12
O=C(O)/C=C/c1ccc(S(=O)(=O)Nc2ccc(OCc3ccccc3)cc2)cc1,-4%,28,x,x,-6
COc1ccc(N(Cc2ccccc2)S(=O)(=O)c2cccc(C(=O)NCC3CCCO3)c2)cc1 (stereo not given),-22%,x,-27%[46.1 µM],3.2µM*,x
COc1cc(C=NNc2ncnc3c2cnn3Cc2ccccc2)ccc1O,x,x,x,7.9µM*,x
Cc1cccc(/C=N\NC(=O)c2ccc(Cl)cc2)c1O,-13%,82*,5.6µM*,11µM*,62*
CNC(=S)N/N=C/c1cc(C)n(-c2ccc(Cl)c(Cl)c2)c1C,-2%,52,u,u,22*
CC(C)(C)c1ccc(C(=O)c2cn[nH]c2-c2ccccc2O)cc1,46%,58*,u,-1%[46.1 µM],42*
CC1(C)Cc2nc3sc(C(=O)NCCO)c(N)c3cc2CO1,0%,51*,u,24%,19*
CN1/C(=C/C(=O)c2ccc(Cl)cc2)Sc2cc3c(cc21)OCO3,13%[2.32 µM],68*,u,16%,41*
COc1cc(/C=N/Nc2ccc(C(=O)O)cc2)cc(OC)c1OC,12%,58*,x,x,45*
Cc1ccc(-c2nnc(/C=C/c3ccccc3)o2)cc1,7%,147*,u,u,50*
O=C(CN1CCOCC1)N/N=C/c1ccco1,-4%,-3,u,15%,-3
C=CC1CN2CCC1CC2[C@@H](OC(=O)c1ccc(OC)cc1)c1ccnc2ccccc12 (stereo not given in full),-24%,-24,11µM*,u,-7
CC1CCCCN1C(=O)CSc1nc2ncccc2[nH]1 (stereo not given),-6%,28,x,x,9
COc1ccc2c(c1)S/C(=C\C(=O)c1ccncc1)N2C,0%,110*,-18%,8%,47*
Cc1cc(Cl)ccc1C(=O)C1CCCN(C(=O)c2n[nH]c3c2CCCC3)C1 (stereo not given),-4%,18,u,0%[46.1 µM],3
COC(=O)CSc1nc(C)cc(C(F)(F)F)c1C#N,25%,-11,-10%[46.1 µM],9%,-3
CCOc1ccc(-c2cc(C(=O)NCc3ccccc3Cl)c3ccccc3n2)cc1,x,x,x,-5%[46.1 µM],x
O=C(/C=C/Nc1ccc(Br)cc1F)c1ccco1,-27%,29,1.4µM*,2.2µM*,12
CC1(C(=O)Nc2ccc(Cl)c(C(F)(F)F)c2)Cc2c(-c3ccc(C(N)=O)cc3)ccnc2O1 (stereo not given),-9%,x,x,x,x
NCc1ccccc1CS(=O)(=O)N1CCOCC1,7%,x,x,x,x
O=S(=O)(CCNC1CC1)NC1CCCCC1,-2%,x,x,x,x
CCCOc1ccc(C(=O)NCC(c2ccco2)N(C)C)cc1 (stereo not given),28%,21,u,13%,16*
CCCCOC(=O)Nc1ccc(C(=O)OC)cc1,-1%,40,u,-17%,12
O=C(NC(=O)c1ccccc1O)c1ccc2c(c1)CCO2,5%,-21,u,11µM*,11
CC(=O)OCc1cnc(C)c2oc(=O)c(C(=O)Nc3cccc(F)c3)cc12,x,x,x,0.79µM*,x
CC1CCc2c(C(=O)NCc3ccco3)csc2C1 (stereo not given),0%,48,-1%[46.1 µM],-1%,17*
